# Hit rate of the full screen: of about 16,000 compounds, about 4,000 (25%) were called active. Another 26% or so got no clear call; they are omitted. The call rests on the fitted dose curve; in most records, active means well fitted curve in the direction sought with a large enough effect; inconclusive means small, poorly fitted or top-dose-only effect, or effect the other way; inactive means no such curve, though single readings can be large or run the other way. Only a sample is shown.
# Target: Cytochrome P450 2C9 (Homo sapiens) (UniProt P11712)
# Sequence (P11712 whole entry, looked up): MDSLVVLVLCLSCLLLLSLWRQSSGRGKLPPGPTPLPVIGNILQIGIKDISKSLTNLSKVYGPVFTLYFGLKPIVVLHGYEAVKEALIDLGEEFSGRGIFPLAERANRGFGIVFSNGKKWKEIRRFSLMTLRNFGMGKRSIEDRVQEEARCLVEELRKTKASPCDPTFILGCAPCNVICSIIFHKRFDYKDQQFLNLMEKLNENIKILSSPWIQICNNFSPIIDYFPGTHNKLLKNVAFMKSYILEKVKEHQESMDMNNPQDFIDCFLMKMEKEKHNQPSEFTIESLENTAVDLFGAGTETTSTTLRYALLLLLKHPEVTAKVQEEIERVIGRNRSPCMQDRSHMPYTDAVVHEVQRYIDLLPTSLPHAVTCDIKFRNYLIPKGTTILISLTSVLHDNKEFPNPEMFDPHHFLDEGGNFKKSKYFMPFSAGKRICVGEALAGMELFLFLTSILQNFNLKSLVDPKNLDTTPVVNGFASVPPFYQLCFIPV
# Test: Cytochrome panel assay with activity outcomes
# Conditions: recombinant CYP, pro-luciferin dealkylation, luminescence, p450-cyp2c9; series mostly up to 57.1 µM; activity, negative = inhibition: at the top concentration
# On the % scale 0 is the no-effect control and ±100 the full control effect.
SMILES,"activity, negative = inhibition",AC50
Cc1cc2nc(CCN(C(=S)NCC(C)C)C3CCCC3)[nH]c2cc1C,,7.94 µM (active)
COc1ccc(N=C2S/C(=C\c3ccc(C)s3)C(=O)N2CC(C)C)cc1,,7.08 µM (active)
Clc1ccc2oc(-c3cccnc3)nc2c1,-12.4% (inactive),
COC(=O)N1CCC2(CC1)CCN(c1ccccc1)CC2,-2.09% (inactive),
CCOC(=O)C1CCCN(C(=O)c2sc3nc(-c4ccc(OC)cc4)cn3c2C)C1 (centres undefined),,4.47 µM (active)
COc1cccc(Sc2cc(N3CCOCC3)nc(-c3ccccc3)n2)c1,,10 µM (active)
Cc1cc(-c2cccc([N+](=O)[O-])c2)nc2ccc3ccccc3c12,-22.9% (inactive),
CCOC(=O)N/N=C1/C[C@@H](O)[C@@H](O)[C@@H]2[C@@H]3C(=O)N(CC)C(=O)[C@H]3CC[C@H]12,8.47% [at 11.4 µM] (inactive),
COc1ccccc1CNc1ncnc2ccc(-c3cccnc3)cc12,6.62% [at 2.29 µM] (inactive),
Cc1nonc1NC(=O)N1CCCC1,9.91% (inactive),
CC(C)n1c(O)c(/C=C2\C=Nc3ccccc32)sc1=Nc1ccccc1,,2.51 µM (active)
Cc1ccc(S(=O)(=O)/N=C(/Nc2c(C)n(C)n(-c3ccccc3)c2=O)c2ccc(Cl)cc2)cc1,,11.2 µM (active)
CCO[P@]1(=O)OC[C@@H]2O[C@H](n3cnc4c(N)ncnc43)[C@H](O)[C@@H]2O1,-1.07% [at 11.4 µM] (inactive),
OC[C@@H]1O[C@@H](n2cnc3c(NC4CCCC4)ncnc32)[C@@H](O)[C@H]1O,12.1% (inactive),
CCOC(=O)c1nnn(-c2nonc2N)c1-c1ccc(C)cc1,,11.2 µM (active)
COc1ccc2c(c1OC)C(=O)O[C@@H]2[C@H]1c2c(cc3c(c2OC)OCO3)CCN1C,,0.126 µM (active)
CC(=O)OC[C@H]1O[C@@H](O/N=C(\C)CCN2CCCc3nc(C)c(C)cc32)[C@H](OC(C)=O)[C@@H](OC(C)=O)[C@H]1OC(C)=O,18.1% [at 11.4 µM] (inactive),
CC(=O)N(C)c1nnc(-c2cnccn2)s1,25.9% (inactive),
O=C1[C@@H]2[C@H]3[C@H](O)[C@H](O)C/C(=N/OCc4ccccc4)[C@@H]3CC[C@H]2C(=O)N1c1ccc(F)cc1F,12.2% [at 11.4 µM] (inactive),
O=C1C2C3c4ccccc4C(c4ccccc43)C2C(=O)N1c1nc(-c2ccccc2)cs1 (centres undefined),,0.891 µM (active)
O=C(O)[C@H](/C=C\c1ccccc1)c1ccccc1,-17.8% [at 11.4 µM] (inactive),
CCOC(=O)Cc1c(C)nc2c(C#N)c[nH]n2c1=O,,12.6 µM (active)
CCCCS(=O)(=O)NC1=NCN(Cc2ccco2)CN1,-14.9% (inactive),
O=c1sc2ccccc2n1CCCOc1ccccc1,,12.6 µM (active)
CCCC(=O)Nc1nc(-c2ccc3c(c2)CCN3S(C)(=O)=O)cs1,-27.5% (inactive),

SMILES,"activity, negative = inhibition",AC50
C=C1C(=O)C=C2CN(C(=O)c3ccccc3)[C@@](Cc3ccc(F)cc3)(C(=O)OC)[C@@H]12,,3.98 µM (active)
COc1ccccc1CNc1ncnc2ccc(-c3cccc(C#N)c3)cc12,-23.5% [at 2.29 µM] (inactive),
COc1ccc(Cc2n[nH]c(=O)c3ccccc23)cc1OC,,25.1 µM (active)
COc1ccccc1CCn1c(=O)c(-c2cc(F)cc(F)c2)nc2cncnc21,,1.58 µM (active)
O=[N+]([O-])c1ccc(N2CCN(CCOc3nonc3-c3ccccc3)CC2)c(Cl)c1,,22.4 µM (active)
COc1ccccc1CCn1c(=O)c(-c2cn(C)c3ccccc23)nc2cncnc21,,0.316 µM (active)
O[C@@H](c1cc([C@@]23C[C@H]4CC[C@@H]2C[C@H](C4)C3)nc2c(Cl)cc(Cl)cc12)[C@@H]1CCCCN1,-4.65% [at 11.4 µM] (inactive),
O=C(Nc1cccc(C(F)(F)F)c1)c1ccc(Cn2cc(Br)cn2)o1,,8.91 µM (active)
COc1ccc2c(=O)c(-c3ccccc3C)c(C)oc2c1,,17.8 µM (active)
COc1cccc(CNCCNC(=O)c2nonc2N)c1,-25.2% (inactive),
COCCNc1nc(-c2ccccc2OC)nc2ccccc12,5.14% [at 2.29 µM] (inactive),
O[C@H](C[C@@H]1CCCCN1)c1ccc2c(c1)oc1ccccc12,-4.01% [at 11.4 µM] (inactive),
CC(C)N1CCN(c2ccncc2S(=O)(=O)N2CCCCC2)CC1,-8.32% [at 11.4 µM] (inactive),
O=C(c1cnccn1)N1CCC2(CCCN(C(c3ccccc3)c3ccccc3)C2)CC1,,12.6 µM (active)
CC(C)N=C(Nc1ccc(Cl)cc1)c1cccnc1,-21.8% (inactive),
CC(N)=NCCCC[C@H](N)C(=O)O,5.68% (inactive),
NCCSCCc1ccccc1,-27.8% [at 11.4 µM] (inactive),
CS(=O)(=O)N1CCC2(CC1)CN(C(=O)Nc1cccc(C#N)c1)C2,-4.82% (inactive),
CCOC(=O)c1c(NC(=S)NC(=O)c2cnn(CC)c2)sc2c1CCC(C)C2 (centres undefined),,5.01 µM (active)
CCOc1ccc(C(=O)Nc2ccc(Cl)cn2)cc1Cl,8.6% (inactive),
Cc1ccc(S(=O)(=O)N[C@H]2COC(=O)[C@@H](C)COC(=O)[C@H](C)NC(=O)C/C=C\[C@H]2C)cc1,10.1% [at 11.4 µM] (inactive),
c1ccc2c(c1)C(=Nc1ccc(N=C3c4ccccc4-c4ccccc43)cc1)c1ccccc1-2,-2.68% [at 11.4 µM] (inactive),
CCCC(=O)Nc1nnc(SCC(=O)NCc2cccs2)s1,-19.5% (inactive),
COc1ccc(CNC(=O)Cc2csc(Nc3nc(=S)[nH]c4ccccc34)n2)cc1,,0.224 µM (active)
O=C(c1cnccn1)N1CCC2(CC1)CN(c1ccccn1)C2,3.85% (inactive),

SMILES,"activity, negative = inhibition",AC50
CS(=O)(=O)Nc1cccc(-c2cncnc2NCc2ccccc2)c1,,0.398 µM (active)
O=[N+]([O-])c1cc(Cl)cc2c1nc(NCCO)c1ccccc12,-0.585% [at 11.4 µM] (inactive),
Cc1cccc(CNc2cc(-c3ccccc3CN(C)C)ncn2)c1,-2.61% [at 2.29 µM] (inactive),
COC(=O)N1CCC[C@@]2(CCN(C(=O)Nc3ccccc3)C2)C1,0.884% (inactive),
Fc1ccc(-c2cn3cc(C(F)(F)F)cc(Cl)c3n2)cc1,,4.47 µM (active)
C[C@@]1(C(NC(=O)c2cccs2)c2ccc(-c3ccccc3)cc2)C[C@H]1C1CCCCC1 (some centres undefined),-29.1% (inactive),
CCCN(CCc1ccccc1)[C@H]1CCc2c(O)cccc2C1,-0.0564% (inactive),
CNCCNS(=O)(=O)c1cccc2cnccc12,-29.4% (inactive),
CCCCCCCCCCCCCCCCCCOC[C@@H](COP(=O)([O-])OCC[N+](C)(C)C)OC,11.6% (inactive),
CC(=O)NCCNc1nc(-c2ccc(N(C)C)cc2)nc2ccccc12,-16.1% [at 2.29 µM] (inactive),
CCOC(=O)C(C)(C)[C@H](O)C(C)C,-6.81% [at 11.4 µM] (inactive),
CCCCCCCCOC1OC(CO)C(O)C(O)C1NC(C)=O (centres undefined),11.5% (inactive),
C/C(CC(=O)Nc1cc(C)ccn1)=N\NC(=O)COc1cccc(C)c1,-22% (inactive),
O=C(CSc1nc2ccccc2o1)Nc1ccccc1N1CCCCCC1,,12.6 µM (active)
Clc1ccc2c(c1)C(c1cccs1)=NNC(c1cccnc1)=N2,,11.2 µM (active)
CN(C)c1ncc2nc(-c3cc(F)cc(F)c3)c(=O)n(Cc3cccs3)c2n1,0.26% (inactive),
CCOC(=O)c1nnc(-c2ccccc2)nc1NCc1ccccc1,,25.1 µM (active)
NC(=O)c1ncn([C@@H]2O[C@@H](CO)[C@@H](O)[C@H]2O)c1O,-6.99% (inactive),
COc1ccccc1CCn1c(=O)c(-c2ccc(F)cc2)nc2cncnc21,,3.98 µM (active)
CO[C@H]1COC(=O)[C@H](C)NC(=O)C/C=C\[C@@H](C)[C@@H](NS(=O)(=O)c2ccc(C)cc2)COC(=O)C/C=C\[C@@H]1C,-2.5% [at 11.4 µM] (inactive),
Cc1nn(CCc2n[nH]c(=S)n2-c2ccc(F)c(Cl)c2)c(C)c1[N+](=O)[O-],-22% (inactive),
COc1ccc(NC(=O)N2CC[C@@]3(CCCN(S(C)(=O)=O)C3)C2)cc1,7.02% (inactive),
CCOC(=O)Cc1cc(=O)n2[nH]c(C)c(C#N)c2n1,-6.59% (inactive),
COC(=O)CN(c1ccc(OC)cc1)S(=O)(=O)c1c(C)noc1C,,11.2 µM (active)
CC(C)CC1NC(=S)N(C2CCCCC2)C1=O (centres undefined),,17.8 µM (active)

SMILES,"activity, negative = inhibition",AC50
COc1ccc(C(=O)/C=C(/C)N(C)C)cc1,-8.1% (inactive),
CN(C)c1ccc(/C=C2/C(=O)N(c3ccc([N+](=O)[O-])cc3)N=C2N2CCOCC2)cc1,-9.26% (inactive),
CN1CCN(c2ncc3nc(-c4cc(F)cc(F)c4)c(=O)n(Cc4cccs4)c3n2)CC1,-23.5% (inactive),
O=C(c1cccc(F)c1)N1CCC2(CCN(Cc3ccccc3)CC2)CC1,6.78% (inactive),
CS(=O)(=O)N1CCC[C@@]2(CCN(C(c3ccccc3)c3ccccc3)C2)C1,-11.3% (inactive),
COC(=O)c1cc(-c2ccccc2)sc1NC(=O)CN1C(=O)c2ccccc2C1=O,,2.82 µM (active)
Cc1ccc(N=Nc2c(N)n(-c3ccccc3)[nH]c2=O)cc1,,7.94 µM (active)
COc1cc2nc(N3CC=[N+](C(=O)c4ccco4)CC3)nc(N)c2cc1OC,-8.49% (inactive),
O=C(CCN1CCc2ccccc2C1)Nc1ccc(F)cc1,-17.2% (inactive),
CCCOc1ccc(CSC(CC(=O)O)C(=O)O)cc1 (centres undefined),-5.81% (inactive),
O=C1[C@H]2O[C@@H]2[C@@H](O)[C@H]2[C@H]1CCn1c(=O)n(Cc3cc4c(cc3Cl)OCO4)c(=O)n12,3.99% [at 11.4 µM] (inactive),
N=C(N)S[C@H]1c2ccccc2-c2cc([N+](=O)[O-])ccc21,-26% [at 11.4 µM] (inactive),
COc1cccc(N(CC(=O)Nc2cccc(C(C)=O)c2)S(C)(=O)=O)c1,,25.1 µM (active)
CC(Cc1ccccc1)N/C=C1\CC(=O)NC1=O (centres undefined),6.55% (inactive),
COc1ccc(CNc2ccnc(-c3ccccc3Cl)n2)c(OC)c1,-11.5% [at 2.29 µM] (inactive),
COc1ccccc1CN1CC[C@@]2(CCCN(C(=O)c3cccn3C)C2)C1,-0.791% (inactive),
CCOc1cc(/C=C2/NC(=O)N(CC(=O)Nc3cccc(C)c3)C2=O)ccc1OC,-14.1% (inactive),
Cn1c(=O)c2[nH]c(CCCCc3nc4c([nH]3)c(=O)n(C)c(=S)n4C)nc2n(C)c1=S,-2.51% [at 11.4 µM] (inactive),
Cc1c(Cl)cccc1NC(=O)CCC(=O)NNC(=O)c1ccco1,-25.4% (inactive),
Cc1ccc(/C(N)=N/OC(=O)Cc2cccs2)cc1,,7.08 µM (active)
COc1cc(/C=C/C(=O)Nc2ccccc2C(F)(F)F)cc(OC)c1OC,-26.9% (inactive),
CCN(CC)[C@@H](C)CN1c2ccccc2Sc2ccccc21,-14.4% [at 25.6 µM] (inactive),
N#Cc1ccccc1-c1cncnc1NCc1cccnc1,12.7% [at 2.29 µM] (inactive),
C[C@@]1(C(=O)O)CCC[C@@H]1C(=O)O,2.33% [at 11.4 µM] (inactive),
